In PMC11006913:

How the values were obtained:
Experiment in all cases: PBM; 200 nM protein, PBS
Conditions in all cases: dsDNA, one strand shown
HESX1 [1] = molecular target: HESX1 (Homo sapiens, UniProt Q9UBX0 95-180, R165K)
SHOX [2] = molecular target: SHOX (Homo sapiens, UniProt O15266 103-189)
ALX4 = ALX4 (Homo sapiens, UniProt Q9H161 200-286, Q225E)
HESX1 [3] = molecular target: HESX1 (Homo sapiens, UniProt Q9UBX0 95-180)
MSX2 = MSX2 (Homo sapiens, UniProt P35548 130-214, R199I)
ALX1 [4] = molecular target: ALX1 (Homo sapiens, UniProt Q15699 118-204, L144V)
ALX3 [5] = molecular target: ALX3 (Homo sapiens, UniProt O95076 139-225, N203Q)
SHOX [6] = molecular target: SHOX (Homo sapiens, UniProt O15266 103-189, R173C)
ALX1 [7] = molecular target: ALX1 (Homo sapiens, UniProt Q15699 118-204, L144R)
ALX3 [8] = molecular target: ALX3 (Homo sapiens, UniProt O95076 139-225)
PROP1 [9] = molecular target: PROP1 (Homo sapiens, UniProt O75360 56-141)
HESX1 [10] = molecular target: HESX1 (Homo sapiens, UniProt Q9UBX0 95-180, R109Q)
PROP1 [11] = molecular target: PROP1 (Homo sapiens, UniProt O75360 56-141, R99H)
ALX3 [12] = molecular target: ALX3 (Homo sapiens, UniProt O95076 139-225, L168Q)
HESX1 [13] = molecular target: HESX1 (Homo sapiens, UniProt Q9UBX0 95-180, P111T)
ALX3 [14] = molecular target: ALX3 (Homo sapiens, UniProt O95076 139-225, L168V)
PROP1 [15] = molecular target: PROP1 (Homo sapiens, UniProt O75360 56-141, F88S)
HESX1 [16] = molecular target: HESX1 (Homo sapiens, UniProt Q9UBX0 95-180, F115L)
ALX1 [17] = molecular target: ALX1 (Homo sapiens, UniProt Q15699 118-204)
ALX3 [18] = molecular target: ALX3 (Homo sapiens, UniProt O95076 139-225, N203S)
ALX3 (Homo sapiens, UniProt O95076 139-225, N203S), sequence (O95076 139-225 N203S): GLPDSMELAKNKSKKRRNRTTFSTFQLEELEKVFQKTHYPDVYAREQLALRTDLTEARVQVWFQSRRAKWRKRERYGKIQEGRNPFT

ALX1 (Homo sapiens, UniProt Q15699 118-204, L144R), sequence (Q15699 118-204 L144R): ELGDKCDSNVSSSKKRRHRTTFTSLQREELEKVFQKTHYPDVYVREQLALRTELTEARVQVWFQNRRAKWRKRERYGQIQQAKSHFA
SHOX (Homo sapiens, UniProt O15266 103-189, R173C), sequence (O15266 103-189 R173C): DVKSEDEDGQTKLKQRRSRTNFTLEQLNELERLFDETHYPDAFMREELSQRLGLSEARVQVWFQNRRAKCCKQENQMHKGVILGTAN
HESX1 (Homo sapiens, UniProt Q9UBX0 95-180, P111T), sequence (Q9UBX0 95-180 P111T): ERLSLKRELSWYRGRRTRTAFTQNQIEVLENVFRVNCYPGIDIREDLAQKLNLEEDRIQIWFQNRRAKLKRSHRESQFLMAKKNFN
HESX1 (Homo sapiens, UniProt Q9UBX0 95-180), sequence (Q9UBX0 95-180): as the sequence (Q9UBX0 95-180 P111T) above, with T17P counted along it
ALX4, sequence (Q9H161 200-286 Q225E): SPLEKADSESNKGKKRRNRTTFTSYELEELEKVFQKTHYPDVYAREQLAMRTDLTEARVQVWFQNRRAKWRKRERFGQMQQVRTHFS
PROP1 (Homo sapiens, UniProt O75360 56-141, R99H), sequence (O75360 56-141 R99H): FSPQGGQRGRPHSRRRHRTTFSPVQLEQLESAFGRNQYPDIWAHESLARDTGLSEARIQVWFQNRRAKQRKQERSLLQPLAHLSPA
SHOX (Homo sapiens, UniProt O15266 103-189), sequence (O15266 103-189): as the sequence (O15266 103-189 R173C) above, with C71R counted along it
MSX2, sequence (P35548 130-214 R199I): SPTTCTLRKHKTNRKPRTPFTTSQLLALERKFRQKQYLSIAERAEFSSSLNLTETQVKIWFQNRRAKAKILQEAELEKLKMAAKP
ALX3 (Homo sapiens, UniProt O95076 139-225), sequence (O95076 139-225): as the sequence (O95076 139-225 N203S) above, with S65N counted along it
ALX3 (Homo sapiens, UniProt O95076 139-225, N203Q), sequence (O95076 139-225 N203Q): as the sequence (O95076 139-225 N203S) above, with S65Q counted along it
PROP1 (Homo sapiens, UniProt O75360 56-141), sequence (O75360 56-141): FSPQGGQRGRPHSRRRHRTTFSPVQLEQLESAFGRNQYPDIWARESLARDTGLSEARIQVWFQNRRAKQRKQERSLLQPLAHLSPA
HESX1 (Homo sapiens, UniProt Q9UBX0 95-180, R165K), sequence (Q9UBX0 95-180 R165K): as the sequence (Q9UBX0 95-180 P111T) above, with T17P, R71K counted along it
ALX1 (Homo sapiens, UniProt Q15699 118-204), sequence (Q15699 118-204): as the sequence (Q15699 118-204 L144R) above, with R27L counted along it
PROP1 (Homo sapiens, UniProt O75360 56-141, F88S), sequence (O75360 56-141 F88S): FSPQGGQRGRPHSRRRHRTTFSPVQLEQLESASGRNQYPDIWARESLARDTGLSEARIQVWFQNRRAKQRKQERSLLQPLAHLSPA
ALX3 (Homo sapiens, UniProt O95076 139-225, L168V), sequence (O95076 139-225 L168V): as the sequence (O95076 139-225 N203S) above, with L30V, S65N counted along it
HESX1 (Homo sapiens, UniProt Q9UBX0 95-180, F115L), sequence (Q9UBX0 95-180 F115L): as the sequence (Q9UBX0 95-180 P111T) above, with T17P, F21L counted along it
ALX1 (Homo sapiens, UniProt Q15699 118-204, L144V), sequence (Q15699 118-204 L144V): as the sequence (Q15699 118-204 L144R) above, with R27V counted along it
HESX1 (Homo sapiens, UniProt Q9UBX0 95-180, R109Q), sequence (Q9UBX0 95-180 R109Q): as the sequence (Q9UBX0 95-180 P111T) above, with R15Q, T17P counted along it
ALX3 (Homo sapiens, UniProt O95076 139-225, L168Q), sequence (O95076 139-225 L168Q): as the sequence (O95076 139-225 N203S) above, with L30Q, S65N counted along it

Sequence | binding signal (HESX1 [1]) | binding signal (SHOX [2]) | binding signal (ALX4) | binding signal (HESX1 [3]) | binding signal (MSX2) | binding signal (ALX1 [4]) | binding signal (ALX3 [5]) | binding signal (SHOX [6]) | binding signal (ALX1 [7]) | binding signal (ALX3 [8]) | binding signal (PROP1 [9]) | binding signal (HESX1 [10]) | binding signal (PROP1 [11]) | binding signal (ALX3 [12]) | binding signal (HESX1 [13]) | binding signal (ALX3 [14]) | binding signal (PROP1 [15]) | binding signal (HESX1 [16]) | binding signal (ALX1 [17]) | binding signal (ALX3 [18])
GATAATTA | 13.6 upbm affinity estimate (log intensity, higher = more binding, comparable within an allelic series) | 12.6 upbm affinity estimate (log intensity, higher = more binding, comparable within an allelic series) | 14.1 upbm affinity estimate (log intensity, higher = more binding, comparable within an allelic series) | 13.4 upbm affinity estimate (log intensity, higher = more binding, comparable within an allelic series) | 13.3 upbm affinity estimate (log intensity, higher = more binding, comparable within an allelic series) | 12.3 upbm affinity estimate (log intensity, higher = more binding, comparable within an allelic series) | 8.59 upbm affinity estimate (log intensity, higher = more binding, comparable within an allelic series) | 10.1 upbm affinity estimate (log intensity, higher = more binding, comparable within an allelic series) | 11.8 upbm affinity estimate (log intensity, higher = more binding, comparable within an allelic series) | 12.9 upbm affinity estimate (log intensity, higher = more binding, comparable within an allelic series) | 12 upbm affinity estimate (log intensity, higher = more binding, comparable within an allelic series) | 9.64 upbm affinity estimate (log intensity, higher = more binding, comparable within an allelic series) | 12 upbm affinity estimate (log intensity, higher = more binding, comparable within an allelic series) | 11.2 upbm affinity estimate (log intensity, higher = more binding, comparable within an allelic series) | 11.9 upbm affinity estimate (log intensity, higher = more binding, comparable within an allelic series) | 10.8 upbm affinity estimate (log intensity, higher = more binding, comparable within an allelic series) | 7.94 upbm affinity estimate (log intensity, higher = more binding, comparable within an allelic series) | 8.2 upbm affinity estimate (log intensity, higher = more binding, comparable within an allelic series) | 12.8 upbm affinity estimate (log intensity, higher = more binding, comparable within an allelic series) | 8.72 upbm affinity estimate (log intensity, higher = more binding, comparable within an allelic series)
ATAATTAC | 12.6 upbm affinity estimate (log intensity, higher = more binding, comparable within an allelic series) | 12 upbm affinity estimate (log intensity, higher = more binding, comparable within an allelic series) | 13.4 upbm affinity estimate (log intensity, higher = more binding, comparable within an allelic series) | 12.6 upbm affinity estimate (log intensity, higher = more binding, comparable within an allelic series) | 13.1 upbm affinity estimate (log intensity, higher = more binding, comparable within an allelic series) | 11.8 upbm affinity estimate (log intensity, higher = more binding, comparable within an allelic series) | 8.56 upbm affinity estimate (log intensity, higher = more binding, comparable within an allelic series) | 9.76 upbm affinity estimate (log intensity, higher = more binding, comparable within an allelic series) | 11.5 upbm affinity estimate (log intensity, higher = more binding, comparable within an allelic series) | 12.5 upbm affinity estimate (log intensity, higher = more binding, comparable within an allelic series) | 11.6 upbm affinity estimate (log intensity, higher = more binding, comparable within an allelic series) | 9.02 upbm affinity estimate (log intensity, higher = more binding, comparable within an allelic series) | 11.4 upbm affinity estimate (log intensity, higher = more binding, comparable within an allelic series) | 10.7 upbm affinity estimate (log intensity, higher = more binding, comparable within an allelic series) | 11.1 upbm affinity estimate (log intensity, higher = more binding, comparable within an allelic series) | 10.3 upbm affinity estimate (log intensity, higher = more binding, comparable within an allelic series) | 7.95 upbm affinity estimate (log intensity, higher = more binding, comparable within an allelic series) | 7.97 upbm affinity estimate (log intensity, higher = more binding, comparable within an allelic series) | 12.5 upbm affinity estimate (log intensity, higher = more binding, comparable within an allelic series) | 8.66 upbm affinity estimate (log intensity, higher = more binding, comparable within an allelic series)
ATAATTAA | 13.5 upbm affinity estimate (log intensity, higher = more binding, comparable within an allelic series) | 12.7 upbm affinity estimate (log intensity, higher = more binding, comparable within an allelic series) | 14.2 upbm affinity estimate (log intensity, higher = more binding, comparable within an allelic series) | 13.3 upbm affinity estimate (log intensity, higher = more binding, comparable within an allelic series) | 13 upbm affinity estimate (log intensity, higher = more binding, comparable within an allelic series) | 12.3 upbm affinity estimate (log intensity, higher = more binding, comparable within an allelic series) | 8.66 upbm affinity estimate (log intensity, higher = more binding, comparable within an allelic series) | 10.3 upbm affinity estimate (log intensity, higher = more binding, comparable within an allelic series) | 11.9 upbm affinity estimate (log intensity, higher = more binding, comparable within an allelic series) | 12.9 upbm affinity estimate (log intensity, higher = more binding, comparable within an allelic series) | 11.9 upbm affinity estimate (log intensity, higher = more binding, comparable within an allelic series) | 9.82 upbm affinity estimate (log intensity, higher = more binding, comparable within an allelic series) | 11.9 upbm affinity estimate (log intensity, higher = more binding, comparable within an allelic series) | 11.2 upbm affinity estimate (log intensity, higher = more binding, comparable within an allelic series) | 12 upbm affinity estimate (log intensity, higher = more binding, comparable within an allelic series) | 10.9 upbm affinity estimate (log intensity, higher = more binding, comparable within an allelic series) | 8.13 upbm affinity estimate (log intensity, higher = more binding, comparable within an allelic series) | 8.29 upbm affinity estimate (log intensity, higher = more binding, comparable within an allelic series) | 12.8 upbm affinity estimate (log intensity, higher = more binding, comparable within an allelic series) | 8.77 upbm affinity estimate (log intensity, higher = more binding, comparable within an allelic series)
AATTAATA | 12.2 upbm affinity estimate (log intensity, higher = more binding, comparable within an allelic series) | 12 upbm affinity estimate (log intensity, higher = more binding, comparable within an allelic series) | 13.4 upbm affinity estimate (log intensity, higher = more binding, comparable within an allelic series) | 12.1 upbm affinity estimate (log intensity, higher = more binding, comparable within an allelic series) | 12.5 upbm affinity estimate (log intensity, higher = more binding, comparable within an allelic series) | 11.8 upbm affinity estimate (log intensity, higher = more binding, comparable within an allelic series) | 8.72 upbm affinity estimate (log intensity, higher = more binding, comparable within an allelic series) | 9.56 upbm affinity estimate (log intensity, higher = more binding, comparable within an allelic series) | 11.6 upbm affinity estimate (log intensity, higher = more binding, comparable within an allelic series) | 12.5 upbm affinity estimate (log intensity, higher = more binding, comparable within an allelic series) | 11.3 upbm affinity estimate (log intensity, higher = more binding, comparable within an allelic series) | 9.32 upbm affinity estimate (log intensity, higher = more binding, comparable within an allelic series) | 11.4 upbm affinity estimate (log intensity, higher = more binding, comparable within an allelic series) | 10.7 upbm affinity estimate (log intensity, higher = more binding, comparable within an allelic series) | 10.8 upbm affinity estimate (log intensity, higher = more binding, comparable within an allelic series) | 10.3 upbm affinity estimate (log intensity, higher = more binding, comparable within an allelic series) | 8.02 upbm affinity estimate (log intensity, higher = more binding, comparable within an allelic series) | 8.27 upbm affinity estimate (log intensity, higher = more binding, comparable within an allelic series) | 12.3 upbm affinity estimate (log intensity, higher = more binding, comparable within an allelic series) | 8.82 upbm affinity estimate (log intensity, higher = more binding, comparable within an allelic series)
